Test results taken from PubChem BioAssay (Tox21).
Values without a mark were called inactive. Records with an inconclusive call do not appear. Entries that show only a call come without a potency. Active and inactive are the calls of the source. Unless noted, calls come from the whole dose curve; as a rule, active = well fitted curve in the direction sought with a large enough effect in the repeat runs; inconclusive = weak or mixed curves; inactive = no such curve, though single readings can be large; an effect the other way counts as inactive or inconclusive.

Experiments:
[1] = qHTS assay to identify small molecule agonists of the estrogen receptor alpha (ER-alpha) signaling pathway in the presence of an antagonist - cell viability counter screen (AID 1259386);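 note: series mostly up to about 92 µM; cells exposed to compounds for 22 h at 37 °C before the viability read; nearly all actives have a fitted effect of over 30% in size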
Method in brief: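 Cell viability in VM7Luc4E2 cells (endogenous full-length ER-alpha) measured by CellTiter-Fluor fluorescence in the same wells as the luciferase screen. Cells pre-cultured 5 days in charcoal-stripped serum, then treated 22 h with compounds at 15 concentrations plus 10.0nM ICI-182,780.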

[2] = target: Progesterone receptor (Homo sapiens) (UniProt P06401); test: qHTS assay to identify small molecule agonists of the progesterone receptor (PR) signaling pathway (AID 1346784; calls by dose curve; note: nearly all actives have a fitted effect of over 30% in size)
Sequence of Progesterone receptor (Homo sapiens) (P06401 whole entry, looked up): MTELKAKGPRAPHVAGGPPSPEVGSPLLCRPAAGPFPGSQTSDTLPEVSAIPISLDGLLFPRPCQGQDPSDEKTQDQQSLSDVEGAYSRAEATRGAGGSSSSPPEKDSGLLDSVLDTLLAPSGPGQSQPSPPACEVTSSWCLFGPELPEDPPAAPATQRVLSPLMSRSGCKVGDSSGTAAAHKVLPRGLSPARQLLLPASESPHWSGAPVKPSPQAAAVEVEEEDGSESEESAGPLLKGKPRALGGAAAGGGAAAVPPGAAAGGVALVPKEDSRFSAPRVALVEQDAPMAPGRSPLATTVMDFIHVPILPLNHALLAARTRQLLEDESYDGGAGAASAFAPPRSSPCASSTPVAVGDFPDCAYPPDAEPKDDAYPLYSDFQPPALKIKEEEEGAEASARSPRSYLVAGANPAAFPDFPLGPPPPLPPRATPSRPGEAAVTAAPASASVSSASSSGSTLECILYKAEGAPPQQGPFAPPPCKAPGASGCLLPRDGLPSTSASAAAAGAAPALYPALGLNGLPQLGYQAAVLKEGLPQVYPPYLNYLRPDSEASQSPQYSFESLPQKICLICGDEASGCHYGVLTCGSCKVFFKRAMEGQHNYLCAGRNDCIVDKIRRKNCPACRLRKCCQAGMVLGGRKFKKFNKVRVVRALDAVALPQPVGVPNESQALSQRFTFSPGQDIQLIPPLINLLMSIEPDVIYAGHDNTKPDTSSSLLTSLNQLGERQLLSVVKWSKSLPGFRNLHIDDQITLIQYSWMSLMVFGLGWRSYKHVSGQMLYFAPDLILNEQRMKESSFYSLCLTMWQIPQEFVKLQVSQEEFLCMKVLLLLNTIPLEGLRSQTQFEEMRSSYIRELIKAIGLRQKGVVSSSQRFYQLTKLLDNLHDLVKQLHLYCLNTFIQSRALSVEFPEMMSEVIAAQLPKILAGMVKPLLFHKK
Method in brief: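 The screen uses PR-UAS-bla HEK 293T cells in charcoal-stripped serum (2%). Compounds are applied for 16 hr at 37C after a 6 hr pre-incubation, and reporter activity is detected with a FRET beta-lactamase substrate after 2 hr at room temperature.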

[3] = target: Progesterone receptor (Homo sapiens) (UniProt P06401); test: qHTS assay to identify small molecule antagonists of the progesterone receptor (PR) signaling pathway (AID 1346795; active = well fitted inhibition curve with a large enough effect in the signal ratio in the repeat runs, not every such curve was filed as active; the % refers to the signal ratio)
Method in brief: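 After 6 hr plating at 37C in 2% stripped-serum medium, PR-UAS-bla HEK293T cells got compounds, then 1 nM R5020. Sixteen hours later, LiveBLAzer substrate was applied for 2 hr at room temperature and fluorescence was recorded.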

[4] = qHTS assay to identify small molecule antagonists of the progesterone receptor (PR) signaling pathway - cell viability counter screen (AID 1346798); note: series mostly up to about 92 µM; nearly all actives have a fitted effect of over 50% in size
Method in brief: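 Viability was determined by ATP-based luminescence (CellTiter-Glo) in PR-UAS-bla HEK293T cells cultured in 2% charcoal-stripped serum and incubated 16 hr with compounds under R5020 stimulation.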

[5] = qHTS assay to identify small molecule agonists of the progesterone receptor (PR) signaling pathway - cell viability counter screen (AID 1346799; calls by dose curve; note: nearly all actives have a fitted effect of over 45% in size)
Method in brief: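 Viability was scored by ATP luminescence (CellTiter-Glo, 30 min, room temperature) in the same wells used for the reporter readout, after 16 hr compound exposure of PR-UAS-bla HEK293T cells.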

[6] = qHTS assay to identify small molecule antagonists of the TGF-beta/Smad signaling pathway - cell viability counter screen (AID 1346824); note: nearly all actives have a fitted effect of over 50% in size
Method in brief: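 SBE-bla HEK 293T cells, incubated overnight, then compound plus 0.25 ng/mL TGF-beta1 (stock added) for 5 hr at 37 C. Viability was read in the same wells by CellTiter-Glo luminescence after 30 min at room temperature.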

[7] = qHTS assay to identify small molecule agonists of the TGF-beta/Smad signaling pathway - cell viability counter screen (AID 1346829); note: top concentration of the series differs between compounds; nearly all actives have a fitted effect of over 45% in size
Method in brief: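 Tox21 qHTS format: SBE-bla HEK 293T cells treated with DMSO-dissolved compounds for 5 hr; CellTiter-Glo luminescence after 30 min at room temperature.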

[8] = qHTS assay to identify small molecule agonists of the TGF-beta/Smad signaling pathway (AID 1346859; active = well fitted activation curve with a large enough effect in the signal ratio in the repeat runs, not every such curve was filed as active; the % refers to the signal ratio; note: series mostly up to about 77 µM)
Method in brief: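 Dual-wavelength fluorescence (460/530 nm emission) quantified beta-lactamase expression under the Smad binding element in HEK 293T cells following 5 hr compound treatment at 37 C.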

[9] = target: Thyrotropin-releasing hormone receptor (Homo sapiens) (UniProt P34981); test: qHTS assay to identify small molecule antagonists of the thyrotropin-releasing hormone receptor (TRHR) signaling pathway (AID 1346877; active = well fitted inhibition curve with a large enough effect in the repeat runs, not every such curve was filed as active; note: series mostly up to about 51 µM)
Sequence of Thyrotropin-releasing hormone receptor (Homo sapiens) (P34981 whole entry, looked up): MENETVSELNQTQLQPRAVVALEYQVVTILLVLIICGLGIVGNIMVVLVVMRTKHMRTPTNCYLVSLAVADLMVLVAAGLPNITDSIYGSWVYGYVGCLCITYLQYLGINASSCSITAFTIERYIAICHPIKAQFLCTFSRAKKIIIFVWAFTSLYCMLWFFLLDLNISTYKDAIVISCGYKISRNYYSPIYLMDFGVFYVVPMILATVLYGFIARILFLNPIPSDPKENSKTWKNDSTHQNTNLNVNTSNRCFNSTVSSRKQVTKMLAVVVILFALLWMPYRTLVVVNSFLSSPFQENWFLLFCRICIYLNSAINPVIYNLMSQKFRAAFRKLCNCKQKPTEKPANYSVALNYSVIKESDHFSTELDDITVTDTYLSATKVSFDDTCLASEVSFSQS
Method in brief: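 TRHR-expressing HEK293 cells loaded with calcium dye for 2 h at 37 C; compounds pre-incubated 5 min at room temperature before TRH challenge at 1 nM final. Intracellular calcium fluorescence read kinetically for 3 min; 15 concentrations in triplicate.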

[10] = target: Thyrotropin-releasing hormone receptor (Homo sapiens) (UniProt P34981); test: qHTS assay to identify small molecule agonists of the thyrotropin-releasing hormone receptor (TRHR) signaling pathway (AID 1346891; calls by dose curve; note: series mostly up to about 58 µM)
Method in brief: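 Kinetic fluorescence (3 min, 1 s intervals) reported intracellular calcium after compound transfer onto TRHR-Hek293 cells pre-loaded with dye for 2 h at 37 °C.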

[11] = Caspase-3/7 induction in HepG2 cells by small molecules, qHTS assay (AID 1346978); note: nearly all actives have a fitted effect of over 15% in size
Method in brief: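 Wild-type HepG2 cells, 2,000/well, settled 5 hr at 37 C and 5% CO2, then compound-treated for 17 hr; caspase-3/7 activity read by luminescent Caspase-Glo 3/7 after 30 min at room temperature.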

[12] = Caspase-3/7 induction in CHO-K1 cells by small molecules, qHTS cell viability counter screen (AID 1346979); note: nearly all actives have a fitted effect of over 35% in size
Method in brief: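 Seeding: 1,500 CHO-K1 cells/well. Rest: 5hr, 37C. Treatment: compounds in DMSO, 16hr. Read: CellTiter-Fluor, 1hr, fluorescence.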

[13] = Caspase-3/7 induction in CHO-K1 cells by small molecules, qHTS assay (AID 1346980); note: nearly all actives have a fitted effect of over 15% in size
Method in brief: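 Wild-type CHO-K1 cells exposed to compounds for 17hr at 37 C, 5% CO2. Caspase-3/7 activity then measured by Caspase-Glo 3/7 luminescence after 30min at room temperature.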

[14] = Caspase-3/7 induction in HepG2 cells by small molecules, qHTS cell viability counter screen (AID 1346981); note: series mostly up to about 92 µM; nearly all actives have a fitted effect of over 30% in size
Method in brief: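 Wild-type HepG2 cells, 2,000/well, settled 5 hr at 37 C, 5% CO2 before compound addition. Viability read by CellTiter-Fluor fluorescence, reagent added after 16 hr compound exposure, then 1 hr at 37C, in the same wells as the caspase read.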

[15] = target: Nuclear receptor subfamily 1 group I member 2 (Homo sapiens) (UniProt O75469); test: Human pregnane X receptor (PXR) small molecule agonists, qHTS assay (AID 1346982); note: nearly all actives have a fitted effect of over 35% in size
Sequence of Nuclear receptor subfamily 1 group I member 2 (Homo sapiens) (O75469 whole entry, looked up): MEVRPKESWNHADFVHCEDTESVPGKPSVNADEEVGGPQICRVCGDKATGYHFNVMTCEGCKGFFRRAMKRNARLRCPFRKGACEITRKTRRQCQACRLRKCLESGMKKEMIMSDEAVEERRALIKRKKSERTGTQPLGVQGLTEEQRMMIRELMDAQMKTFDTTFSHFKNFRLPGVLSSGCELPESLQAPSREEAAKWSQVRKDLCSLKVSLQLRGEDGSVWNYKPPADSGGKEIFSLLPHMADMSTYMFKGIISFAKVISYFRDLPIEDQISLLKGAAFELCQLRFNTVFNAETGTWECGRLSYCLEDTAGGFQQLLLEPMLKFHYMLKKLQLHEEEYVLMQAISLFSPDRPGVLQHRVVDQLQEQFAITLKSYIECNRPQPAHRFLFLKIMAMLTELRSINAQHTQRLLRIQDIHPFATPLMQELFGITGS
Method in brief: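 PXR-Luc HepG2 reporter cells (CYP3A4-driven luciferase) in 5% charcoal-stripped FBS medium, plated 5 h before compound addition, then treated 24 h at 37C. Luciferase read by ONE-Glo luminescence after 30 min at room temperature.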

[16] = target: Nuclear receptor subfamily 1 group I member 2 (Rattus norvegicus) (UniProt Q9R1A7); test: Rat pregnane X receptor (rPXR) activation by small molecules, qHTS assay (AID 1346983); settings: rPXR luciferase reporter cells, One-Glo luminescence, 24 h; stronger effect = higher value; note: nearly all actives have a fitted effect of over 20% in size
Sequence of Nuclear receptor subfamily 1 group I member 2 (Rattus norvegicus) (Q9R1A7 whole entry, looked up): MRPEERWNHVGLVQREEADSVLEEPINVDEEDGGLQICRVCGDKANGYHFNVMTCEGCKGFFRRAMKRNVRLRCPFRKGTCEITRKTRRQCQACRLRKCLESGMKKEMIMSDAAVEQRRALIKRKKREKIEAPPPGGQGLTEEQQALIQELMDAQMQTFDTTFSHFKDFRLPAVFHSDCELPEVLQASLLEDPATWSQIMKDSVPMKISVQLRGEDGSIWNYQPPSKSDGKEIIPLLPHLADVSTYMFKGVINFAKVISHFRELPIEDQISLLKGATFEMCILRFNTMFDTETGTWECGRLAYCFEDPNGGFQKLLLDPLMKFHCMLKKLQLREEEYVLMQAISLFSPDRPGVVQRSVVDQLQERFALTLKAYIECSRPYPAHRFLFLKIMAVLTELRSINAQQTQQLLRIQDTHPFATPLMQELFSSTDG
Method in brief: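 Cell-based rPXR activation assay: rPXR cells, 2,000 per well, rested 5hr at 37 C, then exposed to compounds in DMSO for 24 hr at 37 C. Luciferase activity read by One-Glo luminescence after 30 min at room temperature.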

[17] = target: Nuclear receptor subfamily 1 group I member 2 (Homo sapiens) (UniProt O75469); test: CYP3A4 induction through human pregnane X receptor (PXR) by small molecules, qHTS assay (AID 1346984); note: nearly all actives have a fitted effect of over 40% in size
Method in brief: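 DPX-2 HepG2 cells carrying a PXR response element and CYP3A4-promoter luciferase construct, treated with compounds 24 hr at 37C. Then P450-Glo CYP3A4 Luciferin-IPA substrate (3uM final) for 3 hr at 37C, One-Glo added, luminescence read.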

[18] = target: Nuclear receptor subfamily 1 group I member 2 (Homo sapiens) (UniProt O75469); test: Human pregnane X receptor (PXR) activation by small molecules, qHTS assay (AID 1346985); note: nearly all actives have a fitted effect of over 40% in size
Method in brief: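 DPX-2 cells (HepG2 co-transfected with a PXR response element and a CYP3A4-promoter luciferase construct) were seeded at 2,000 per well, rested 5 hr at 37C, then exposed to DMSO-dissolved compounds for 24 hr. Activation was read as luciferase luminescence.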

[19] = target: Acetylcholinesterase (Homo sapiens) (UniProt P22303); test: Acetylcholinesterase (AChE) small molecule antagonists: colormetric cell-based qHTS assay (AID 1347395; calls by dose curve; note: nearly all actives have a fitted effect of over 30% in size; note: potency is the fitted concentration of half-maximal effect)
Sequence of Acetylcholinesterase (Homo sapiens) (P22303 whole entry, looked up): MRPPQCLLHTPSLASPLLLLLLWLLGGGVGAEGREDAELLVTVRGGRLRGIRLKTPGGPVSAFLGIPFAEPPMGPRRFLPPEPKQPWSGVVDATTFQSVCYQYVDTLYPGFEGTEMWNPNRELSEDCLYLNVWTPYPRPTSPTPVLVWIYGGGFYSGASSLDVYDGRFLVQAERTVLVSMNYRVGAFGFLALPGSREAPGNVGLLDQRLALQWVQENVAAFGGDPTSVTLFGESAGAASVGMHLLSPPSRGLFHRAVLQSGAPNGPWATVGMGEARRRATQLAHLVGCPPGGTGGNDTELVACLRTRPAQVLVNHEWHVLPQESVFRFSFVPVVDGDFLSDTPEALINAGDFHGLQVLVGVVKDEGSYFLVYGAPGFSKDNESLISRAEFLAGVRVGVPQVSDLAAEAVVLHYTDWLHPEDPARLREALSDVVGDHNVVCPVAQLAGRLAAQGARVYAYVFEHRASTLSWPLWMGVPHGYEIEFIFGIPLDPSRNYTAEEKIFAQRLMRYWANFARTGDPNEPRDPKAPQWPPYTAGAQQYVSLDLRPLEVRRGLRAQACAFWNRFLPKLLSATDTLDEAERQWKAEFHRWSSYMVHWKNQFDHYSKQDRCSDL
Method in brief: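 Quantitative HTS in attached SH-SY5Y cells: 30 min compound exposure, then 90 min with acetylthiocholine and DTNB at 37 C; colour from thiocholine reports AChE activity.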

[20] = Human pregnane X receptor (PXR) small molecule agonists, qHTS cell viability counter screen (AID 1346977); note: nearly all actives have a fitted effect of over 50% in size
Method in brief: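 HepG2 cells stably carrying the PXR-Luc reporter are cultured with 5% charcoal-stripped FBS and treated with compounds for 24hr. CellTiter-Fluor is added at 23hr and fluorescence is read after 1hr.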

Structure (SMILES) | Potency [1] | Potency [2] | Potency [3] | Potency [4] | Potency [5] | outcome [6] | Potency [7] | outcome [8] | Potency [9] | outcome [10] | outcome [11] | Potency [12] | outcome [13] | Potency [14] | Potency [15] | max activation [16] [%] | Potency [17] | Potency [18] | Potency [19] | Potency [20]
NC(=O)CS(=O)C(c1ccccc1)c1ccccc1 (stereo not given) | inactive | inactive | inactive | inactive | inactive | inactive | inactive | inactive | inactive | inactive | inactive | inactive | inactive | inactive | inactive | -0.488 | inactive | inactive | inactive | –
Cc1cc(OC(=O)N(C)C)nn1C(=O)N(C)C | inactive | inactive | inactive | inactive | inactive | inactive | inactive | inactive | inactive | inactive | – | inactive | inactive | inactive | inactive | – | – | – | 7.1 µM (active) | inactive
CCOC(=O)CCl | inactive | inactive | inactive | inactive | inactive | inactive | inactive | inactive | – | – | inactive | inactive | inactive | inactive | – | – | – | – | inactive | –
COc1ccccc1OC | inactive | inactive | inactive | inactive | inactive | inactive | inactive | – | inactive | inactive | inactive | inactive | inactive | inactive | inactive | – | – | – | inactive | inactive
C1CN2CCC1CC2 | inactive | inactive | inactive | inactive | inactive | inactive | inactive | inactive | inactive | inactive | inactive | – | inactive | inactive | inactive | – | – | – | inactive | inactive
CC(Cl)(Cl)Cl | inactive | inactive | inactive | inactive | inactive | inactive | inactive | – | inactive | inactive | inactive | inactive | inactive | inactive | inactive | – | – | – | inactive | inactive
CCCCOC(C)=O | inactive | inactive | inactive | inactive | inactive | inactive | inactive | inactive | inactive | inactive | – | inactive | inactive | inactive | inactive | – | – | – | inactive | inactive
CCC1(c2cccc(O)c2)CCCCN(C)C1 (stereo not given) | inactive | inactive | inactive | inactive | inactive | inactive | inactive | inactive | inactive | inactive | inactive | inactive | inactive | inactive | inactive | -1.16 | inactive | inactive | – | –
